# Measured values reported in PubChem BioAssay.
# For part of these data: Results with a measured potency or affinity are listed apart. Active and inactive are the calls of the source.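 The calls were made as follows, unless noted: active = primary screen active and over 50% activation in each of two duplicate runs; inactive = the rest.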
# Tests used:
# [1] = tested on: TRPC4 beta (transient receptor potential cation channel C4), mouse; experiment: activators of mouse TRPC4 channel, confirmation, cell-based, Fluo4 calcium, HEK293 TRPC4beta/mu-opioid, duplicates, 10 µM (AID 2426;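 active = fluorescence ratio normalized to control raised more than 50% in primary screen plus both repeat runs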;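 as to activation: percent rise of integrated ratio over buffer wells lacking compound which define 0%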); details: Fluo4 calcium fluorescence, at 10 µM; active compounds read high
# [2] = tested on: transient receptor potential cation channel C4 beta (TRPC4), mouse; experiment: activators of mouse TRPC4 channel, confirmation, cell-based, second round, Fluo4, HEK293 TRPC4beta/mu-opioid, 1 µM (AID 2461); details: Fluo4 calcium fluorescence, at 1 µM; active compounds read high
# [3] = tested on: TRPC4 (transient receptor potential cation channel C4 beta), mouse; experiment: positive allosteric modulators of mouse TRPC4, confirmation, cell-based, second round, Fluo-4, HEK293 TRPC4beta/mu-opioid, 1 µM (AID 2554;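 active = primary screen hit whose fluorescence ratio, in both repeats, exceeds the weak agonist control mean by 3 SD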); details: DAMGO EC20, Fluo-4 calcium flux, at 1 µM; active compounds read high
# [4] = tested on: TRPC4 beta (transient receptor potential cation channel C4), mouse; experiment: positive allosteric modulators of mouse TRPC4, confirmation, cell-based, Fluo-4, HEK293 TRPC4beta/mu-opioid (AID 2555;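 active = primary screen hit whose calcium fluorescence ratio, in both repeats, exceeds the weak agonist control mean by 3 SD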); details: DAMGO EC20, Fluo-4 calcium flux, at 10 µM; active compounds read high
# [5] = molecular target: Short transient receptor potential channel 4 (Mus musculus) (UniProt Q9QUQ5); experiment: inhibitors of mouse TRPC4 channel, confirmation, cell-based, Fluo4, HEK293 TRPC4beta/mu-opioid (AID 2636;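 active = calcium signal cut by more than 3 SD below the full-agonist control yet still positive, in both repeats and the earlier primary screen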); details: DAMGO, Fluo4 calcium flux, at 10 µM; active compounds read high
# [6] = molecular target: Short transient receptor potential channel 4 (Mus musculus) (UniProt Q9QUQ5); experiment: inhibitors of mouse TRPC4 channel, confirmation, cell-based, second round, Fluo4, HEK293 TRPC4beta/mu-opioid, 1 µM (AID 2637;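 active = calcium signal ratio cut to more than 3 SD under the fully stimulated control mean yet still positive, in both repeats and the primary screen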); details: Fluo4 calcium flux, DAMGO, at 1 µM; active compounds read high
# [7] = molecular target: Short transient receptor potential channel 4 (Mus musculus) (UniProt Q9QUQ5); experiment: mouse TRPC4 channel activators, dose response, cell-based, HEK293 TRPC4/mu-opioid, Fluo-4 calcium (AID 434937;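 active = primary screen activator hit with a dose response curve and TRPC4 channel activation at any tested dose; inactive = no activation, no dose response, or not a primary hit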)
# [8] = molecular target: Short transient receptor potential channel 4 (Mus musculus) (UniProt Q9QUQ5); experiment: TRPC4 positive allosteric modulators, dose response, cell-based, HEK293 TRPC4/mu-opioid, Fluo-4 calcium, EC20 DAMGO (AID 434941;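 active = earlier screen potentiator hit that boosts the TRPC4 ion channel at some dose, with a dose response; inactive = no potentiation, no dose response, or not a prior hit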;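 also: calcium entry triggered by an EC20 dose of DAMGO at the co-expressed mu-opioid receptor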)
# [9] = molecular target: Short transient receptor potential channel 4 (Mus musculus) (UniProt Q9QUQ5); experiment: mouse TRPC4 channel inhibitors, dose response, cell-based, HEK293 TRPC4/mu-opioid, Fluo-4 calcium (AID 434942;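 active = primary screen inhibitor hit that blocks the TRPC4 channel at some tested dose, yielding a dose curve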)
# [10] = molecular target: Short transient receptor potential channel 6 (Mus musculus) (UniProt Q61143); experiment: inhibition of mouse TRPC6 channel, confirmation, selectivity assay for TRPC4 inhibitor project, cell-based, HEK293, membrane potential dye, duplicate (AID 434948;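 active = active in primary screen and both duplicates, each dropping signal beyond three positive-control SD with fluorescence still positive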); details: HEK293 TRPC6, membrane potential dye fluorescence, at 10 µM, stimulated with maximal-effect acetylcholine; active compounds read high
# [11] = molecular target: Short transient receptor potential channel 6 (Mus musculus) (UniProt Q61143); experiment: activation of mouse TRPC6 channel, confirmation, selectivity assay for TRPC4 activator project, cell-based, HEK293, membrane potential dye, duplicate (AID 434950;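 active = membrane potential signal rise above negative control mean plus 3 SD in both duplicates, also active in the earlier TRPC4 screen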;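 as to activation: 0% = buffer only wells and 100% = acetylcholine maximal-effect wells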); details: HEK293 TRPC6, membrane potential fluorescence, at 10 µM; active compounds read high
# [12] = molecular target: Short transient receptor potential channel 6 (Mus musculus) (UniProt Q61143); experiment: TRPC6 potentiation by TRPC4 potentiator hits, confirmation, selectivity assay for TRPC4 potentiator project, HEK293 cells, membrane potential dye, duplicate (AID 434952;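 active = compound raising the membrane signal above positive-control mean plus 3 SD in both repeats, and a primary screen hit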); details: HEK293 TRPC6, membrane potential dye fluorescence, at 10 µM, maximal acetylcholine added after compound; active compounds read high
# [13] = molecular target: Short transient receptor potential channel 4 (Mus musculus) (UniProt Q9QUQ5); experiment: calcium flux activators in TRPC4/5HT1a cells, counter-screen for TRPC4 activator project, cell-based, second counter screen, HEK293 TRPC4/5HT1a, Fluo-4 (AID 434977;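 active = calcium signal rise above buffer-control mean plus 5 SD in both duplicates, and also a hit in the primary screen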;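 as to activation: plate controls were assay buffer for no effect and maximal serotonin response for full effect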); details: Fluo-4 calcium flux, at 10 µM; active compounds read high
# [14] = calcium flux inhibitors in TRPC4/5HT1a cells, confirmation, counter-screen for TRPC4 inhibitor project, cell-based, second counter screen, HEK293 TRPC4/5HT1a, Fluo-4 (AID 434978;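 active = primary screen active whose calcium signal fell more than 3 SD beyond the full-serotonin control mean in both duplicate plates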;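 also: serotonin given first at submaximal then at maximal dose after compound preincubation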); details: Fluo-4 calcium flux, at 10 µM, serotonin added to trigger calcium flux; active compounds read high
# [15] = tested on: TRPC4 (mouse), co-expressed with 5HT1a in HEK293; experiment: calcium flux potentiators in TRPC4/5HT1a cells, confirmation, counter-screen for TRPC4 potentiator project, cell-based, second counter screen, HEK293 TRPC4/5HT1a, Fluo-4 (AID 434979;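 active = signal rise over 3 SD above mean of control wells given weak agonist, in both repeats and first screen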); details: Fluo-4 calcium flux, at 10 µM, serotonin added at its EC20 dose; active compounds read high
# [16] = calcium flux activation in mu-opioid HEK293 cells, confirmation, counter-screen for TRPC4 activator project, cell-based, HEK293 mu-opioid receptor line (AID 449723;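 active = hit in primary screen, with calcium signal over 5 SD above buffer well mean in both duplicates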;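 also: counter screen cells carry the mu-opioid receptor alone and lack TRPC4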); details: Fluo-4 calcium fluorescence, at 10 µM; active compounds read high
# [17] = calcium flux enhancement in mu-opioid HEK293 cells, confirmation, counter-screen for TRPC4 allosteric potentiator project, cell-based, HEK293 mu-opioid receptor line (AID 449724;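 active = calcium signal rise more than 3 SD above the low-dose agonist control mean, in both duplicate plates and the primary screen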); details: Fluo-4 calcium flux, at 10 µM, compound added before EC20 DAMGO stimulus; active compounds read high
# Chain of Short transient receptor potential channel 6 (Mus musculus) (Q61143 whole entry, looked up): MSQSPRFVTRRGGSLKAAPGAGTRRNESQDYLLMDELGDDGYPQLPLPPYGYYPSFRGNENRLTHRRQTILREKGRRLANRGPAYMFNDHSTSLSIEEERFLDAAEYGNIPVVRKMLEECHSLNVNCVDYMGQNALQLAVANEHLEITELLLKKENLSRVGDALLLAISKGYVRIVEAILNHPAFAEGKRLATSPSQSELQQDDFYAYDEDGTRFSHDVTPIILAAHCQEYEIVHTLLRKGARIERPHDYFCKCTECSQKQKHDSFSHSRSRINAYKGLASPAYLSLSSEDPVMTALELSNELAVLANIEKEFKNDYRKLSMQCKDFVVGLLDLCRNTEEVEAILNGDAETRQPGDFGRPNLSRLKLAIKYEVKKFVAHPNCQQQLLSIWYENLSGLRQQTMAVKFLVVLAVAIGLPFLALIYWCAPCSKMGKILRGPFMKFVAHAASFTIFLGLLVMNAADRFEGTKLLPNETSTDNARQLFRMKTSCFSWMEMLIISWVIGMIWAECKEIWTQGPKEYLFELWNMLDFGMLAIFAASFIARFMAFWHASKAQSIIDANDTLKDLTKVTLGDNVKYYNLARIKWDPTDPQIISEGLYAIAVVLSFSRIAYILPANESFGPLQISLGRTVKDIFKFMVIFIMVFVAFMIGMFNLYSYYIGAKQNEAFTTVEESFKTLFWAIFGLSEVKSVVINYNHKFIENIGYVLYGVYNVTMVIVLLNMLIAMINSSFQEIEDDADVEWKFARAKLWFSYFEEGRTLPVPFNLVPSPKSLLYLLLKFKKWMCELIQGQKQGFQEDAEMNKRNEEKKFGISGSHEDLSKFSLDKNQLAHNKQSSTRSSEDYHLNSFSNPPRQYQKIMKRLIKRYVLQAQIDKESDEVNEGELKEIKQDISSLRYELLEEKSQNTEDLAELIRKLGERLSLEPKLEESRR
# Chain of Short transient receptor potential channel 4 (Mus musculus) (Q9QUQ5 whole entry, looked up): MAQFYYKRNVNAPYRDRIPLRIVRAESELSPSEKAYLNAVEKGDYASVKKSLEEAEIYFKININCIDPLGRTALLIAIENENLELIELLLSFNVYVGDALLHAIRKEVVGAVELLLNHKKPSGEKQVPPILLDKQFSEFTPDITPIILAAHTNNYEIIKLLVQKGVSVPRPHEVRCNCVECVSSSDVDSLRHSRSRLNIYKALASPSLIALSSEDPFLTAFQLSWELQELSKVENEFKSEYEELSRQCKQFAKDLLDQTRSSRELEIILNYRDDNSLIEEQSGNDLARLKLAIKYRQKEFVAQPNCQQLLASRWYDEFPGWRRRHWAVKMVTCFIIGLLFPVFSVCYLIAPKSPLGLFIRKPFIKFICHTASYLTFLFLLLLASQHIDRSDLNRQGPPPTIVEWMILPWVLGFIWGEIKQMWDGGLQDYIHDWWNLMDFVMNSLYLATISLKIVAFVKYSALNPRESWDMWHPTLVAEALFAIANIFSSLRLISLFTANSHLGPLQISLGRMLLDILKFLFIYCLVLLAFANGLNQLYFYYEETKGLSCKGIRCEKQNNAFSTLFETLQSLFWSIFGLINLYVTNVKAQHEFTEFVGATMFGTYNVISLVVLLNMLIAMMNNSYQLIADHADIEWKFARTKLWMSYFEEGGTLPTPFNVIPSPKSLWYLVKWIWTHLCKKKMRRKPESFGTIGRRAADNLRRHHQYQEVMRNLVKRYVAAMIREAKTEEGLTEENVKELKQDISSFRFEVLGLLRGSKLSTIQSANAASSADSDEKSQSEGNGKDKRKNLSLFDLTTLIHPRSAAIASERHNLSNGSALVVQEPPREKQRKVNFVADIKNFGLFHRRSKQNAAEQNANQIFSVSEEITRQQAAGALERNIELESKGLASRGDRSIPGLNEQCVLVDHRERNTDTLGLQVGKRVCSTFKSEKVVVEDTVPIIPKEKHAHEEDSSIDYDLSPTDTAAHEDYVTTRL
structure (smiles),measurement,setting,value
O=C(Nc1nc2c(s1)CN(Cc1ccccc1)CC2)c1c(F)cccc1F,outcome,[1],inactive
same,outcome,[2],inactive
same,outcome,[3],inactive
same,potentiation,[4],10% (active)
same,outcome,[5],inactive
same,outcome,[6],inactive
same,outcome,[7],inactive
same,outcome,[8],inactive
same,outcome,[9],inactive
same,outcome,[10],inactive
same,outcome,[11],inactive
same,outcome,[12],inactive
same,outcome,[13],inactive
same,outcome,[14],inactive
same,potentiation,[15],14% (active)
same,outcome,[16],inactive
same,outcome,[17],inactive
Cc1cc(C)nc(NNS(=O)(=O)c2ccc(F)c(Cl)c2)n1,outcome,[1],inactive
same,outcome,[2],inactive
same,outcome,[3],inactive
same,outcome,[4],inactive
same,outcome,[5],inactive
same,outcome,[6],inactive
same,outcome,[7],inactive
same,outcome,[8],inactive
same,outcome,[9],inactive
same,outcome,[10],inactive
same,outcome,[11],inactive
same,outcome,[12],inactive
same,outcome,[13],inactive
same,outcome,[14],inactive
same,potentiation,[15],6.83% (active)
same,outcome,[16],inactive
same,outcome,[17],inactive
COc1ccc(CCNCC(O)COc2ccc(OC)cc2C(C)(C)C)cc1 (stereo not given),outcome,[1],inactive
same,outcome,[2],inactive
same,outcome,[3],inactive
same,outcome,[4],inactive
same,outcome,[5],inactive
same,outcome,[6],inactive
same,outcome,[7],inactive
same,outcome,[8],inactive
same,outcome,[9],inactive
same,outcome,[10],inactive
same,outcome,[11],inactive
same,outcome,[12],inactive
same,outcome,[13],inactive
same,outcome,[14],inactive
same,outcome,[15],inactive
same,outcome,[16],inactive
same,outcome,[17],inactive
COC(=O)/C=C1\SC(=NC(=O)c2cccc(Cl)c2)NC1=O,outcome,[1],inactive
same,outcome,[2],inactive
same,outcome,[3],inactive
same,outcome,[4],inactive
same,inhibition,[5],76% (active)
same,outcome,[6],inactive
same,outcome,[7],inactive
same,outcome,[8],inactive
same,outcome,[9],inactive
same,outcome,[10],inactive
same,outcome,[11],inactive
same,outcome,[12],inactive
same,outcome,[13],inactive
same,outcome,[14],inactive
same,outcome,[15],inactive
same,outcome,[16],inactive
same,outcome,[17],inactive
O=C(CC1CCCCC1)c1c(O)c2ccccc2oc1=O,activation,[1],151% (active)
same,outcome,[2],inactive
same,outcome,[3],inactive
same,outcome,[4],inactive
same,outcome,[5],inactive
same,outcome,[6],inactive
same,outcome,[7],inactive
same,outcome,[8],inactive
same,outcome,[9],inactive
same,outcome,[10],inactive
same,activation,[11],33.5% (active)
same,outcome,[12],inactive
same,activation,[13],62.5% (active)
same,outcome,[14],inactive
same,outcome,[15],inactive
same,activation,[16],30.8% (active)
same,outcome,[17],inactive
CCOC(=O)c1cnc(-n2nc(C)cc2C)nc1NC1CCCCC1,outcome,[1],inactive
same,outcome,[2],inactive
same,outcome,[3],inactive
same,outcome,[4],inactive
same,outcome,[5],inactive
same,outcome,[6],inactive
same,outcome,[7],inactive
same,outcome,[8],inactive
same,outcome,[9],inactive
same,outcome,[10],inactive
same,outcome,[11],inactive
same,outcome,[12],inactive
same,outcome,[13],inactive
same,outcome,[14],inactive
same,potentiation,[15],26.3% (active)
same,outcome,[16],inactive
same,outcome,[17],inactive
Cc1ccc(NC(=O)C2CCC(CNC(=O)[C@@H]3Cc4ccccc4CN3)CC2)cc1 (stereo not given in full),outcome,[1],inactive
same,outcome,[2],inactive
same,outcome,[3],inactive
same,outcome,[4],inactive
same,outcome,[5],inactive
same,outcome,[6],inactive
same,outcome,[7],inactive
same,outcome,[8],inactive
same,outcome,[9],inactive
same,outcome,[10],inactive
same,outcome,[11],inactive
same,outcome,[12],inactive
same,outcome,[13],inactive
same,outcome,[14],inactive
same,outcome,[15],inactive
same,outcome,[16],inactive
same,outcome,[17],inactive
CCc1c(C)nc2ccc(Br)cc2c1SCCC#N,outcome,[1],inactive
same,outcome,[2],inactive
same,outcome,[3],inactive
same,outcome,[4],inactive
same,outcome,[5],inactive
same,outcome,[6],inactive
same,outcome,[7],inactive
same,outcome,[8],inactive
same,outcome,[9],inactive
same,outcome,[10],inactive
same,outcome,[11],inactive
same,outcome,[12],inactive
same,outcome,[13],inactive
same,outcome,[14],inactive
same,outcome,[15],inactive
same,outcome,[16],inactive
same,outcome,[17],inactive
Clc1ccc2[nH]c3c(c2c1)CNCC3,outcome,[1],inactive
same,outcome,[2],inactive
same,potentiation,[3],10% (active)
same,potentiation,[4],12% (active)
same,outcome,[5],inactive
same,outcome,[6],inactive
same,outcome,[7],inactive
same,outcome,[8],inactive
same,outcome,[9],inactive
same,outcome,[10],inactive
same,outcome,[11],inactive
same,outcome,[12],inactive
same,outcome,[13],inactive
same,outcome,[14],inactive
same,outcome,[15],inactive
same,outcome,[16],inactive
same,outcome,[17],inactive
Cc1ccc(C[n+]2cccc(-c3ccccc3)c2)c(C)c1,outcome,[1],inactive
same,outcome,[2],inactive
same,outcome,[3],inactive
same,outcome,[4],inactive
same,outcome,[5],inactive
same,outcome,[6],inactive
same,outcome,[7],inactive
same,outcome,[8],inactive
same,outcome,[9],inactive
same,outcome,[10],inactive
same,outcome,[11],inactive
same,outcome,[12],inactive
same,outcome,[13],inactive
same,outcome,[14],inactive
same,outcome,[15],inactive
same,outcome,[16],inactive
same,outcome,[17],inactive
COc1ccc(/C=N/n2c(SC)nnc2-c2ccccc2)cc1C,outcome,[1],inactive
same,outcome,[2],inactive
same,outcome,[3],inactive
same,potentiation,[4],9% (active)
same,outcome,[5],inactive
same,outcome,[6],inactive
same,outcome,[7],inactive
same,outcome,[8],inactive
same,outcome,[9],inactive
same,outcome,[10],inactive
same,outcome,[11],inactive
same,outcome,[12],inactive
same,outcome,[13],inactive
same,outcome,[14],inactive
same,potentiation,[15],20.6% (active)
same,outcome,[16],inactive
same,outcome,[17],inactive
Cc1ccc(-c2cn(-c3ccccc3)c(SCC(N)=O)n2)cc1C,outcome,[1],inactive
same,outcome,[2],inactive
same,potentiation,[3],29% (active)
same,outcome,[4],inactive
same,outcome,[5],inactive
same,outcome,[6],inactive
same,outcome,[7],inactive
same,outcome,[8],inactive
same,outcome,[9],inactive
same,outcome,[10],inactive
same,outcome,[11],inactive
same,outcome,[12],inactive
same,outcome,[13],inactive
same,outcome,[14],inactive
same,potentiation,[15],25.4% (active)
same,outcome,[16],inactive
same,activation,[17],741% (active)
CC(NC(=O)c1ccccc1NC(=O)CN1CCc2ccccc2C1)c1ccccc1 (stereo not given),outcome,[1],inactive
same,outcome,[2],inactive
same,outcome,[3],inactive
same,outcome,[4],inactive
same,outcome,[5],inactive
same,outcome,[6],inactive
same,outcome,[7],inactive
same,outcome,[8],inactive
same,outcome,[9],inactive
same,outcome,[10],inactive
same,outcome,[11],inactive
same,outcome,[12],inactive
same,outcome,[13],inactive
same,outcome,[14],inactive
same,potentiation,[15],20.3% (active)
same,outcome,[16],inactive
same,outcome,[17],inactive
O=S(=O)(c1ccccc1Cl)N1CCC(Cc2ccccc2)CC1,outcome,[1],inactive
same,outcome,[2],inactive
same,outcome,[3],inactive
same,potentiation,[4],16% (active)
same,outcome,[5],inactive
same,outcome,[6],inactive
same,outcome,[7],inactive
same,outcome,[8],inactive
same,outcome,[9],inactive
same,outcome,[10],inactive
same,outcome,[11],inactive
same,outcome,[12],inactive
same,outcome,[13],inactive
same,outcome,[14],inactive
same,potentiation,[15],6.72% (active)
same,outcome,[16],inactive
same,outcome,[17],inactive
O=C(c1ccc([N+](=O)[O-])s1)N1CCCc2ccccc21,outcome,[1],inactive
same,outcome,[2],inactive
same,outcome,[3],inactive
same,outcome,[4],inactive
same,outcome,[5],inactive
same,outcome,[6],inactive
same,outcome,[7],inactive
same,outcome,[8],inactive
same,outcome,[9],inactive
same,outcome,[10],inactive
same,outcome,[11],inactive
same,outcome,[12],inactive
same,outcome,[13],inactive
same,outcome,[14],inactive
same,outcome,[15],inactive
same,outcome,[16],inactive
same,outcome,[17],inactive
